The list is not random: actives were taken first. Their share in the collection is about 7.8%.
Hedgehog inh – blocks Sonic Hedgehog signaling. Shh-LIGHT2 Gli-luciferase reporter, 30 h. inhibition, % (concentration not given with the values). hit rate 2.1% among 22,000. AID 2313;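 active = mean inhibition across valid replicates above about 65%, limit read from the data; inconclusive = mean under the limit, yet half or more replicates past it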;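 also: pathway switched on by Shh-conditioned medium diluted 1 in 25 in low serum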
MITF inhib – inhibitors of MITF; TRPM1 promoter luciferase, luminescence, 24 h; inhibition, % (test concentration not listed); hit rate 0.28% among 37,000; AID 2240; in the data active = inhibition above about 85%; inconclusive = no clear call, values can overlap the other calls; inactive = below about 68%;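 also: human melanocyte line stably carrying TRPM1 promoter luciferase reporter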
NOMO-1 viab – STK33 inhibitor candidate reducing NOMO-1 cell viability; inhibition, % (concentration not given with the values); NOMO-1 AML viability, CellTiter-Glo luminescence, 72 h; hit rate 7.5% among 37,000; in the data active = inhibition above about 80%; inconclusive = no clear call, values can overlap the other calls
Each line names hits and unclear results; the compound was inactive in the other large screens.

Cc1cc(C(=O)Nc2cccc3c2O[C@H](CN(C)Cc2ccc(Oc4ccccc4)cc2)[C@@H](C)CN([C@H](C)CO)C3=O)n(C)n1	Hedgehog inh inconclusive, NOMO-1 viab 111.1
C[C@H](CO)N1C[C@H](C)[C@@H](CN(C)C(=O)Nc2ccc(F)cc2)Oc2ccc(NC(=O)Nc3ccc(C(F)(F)F)cc3)cc2C1=O	none
CCOC(=O)/C(=C\Nc1ccc(F)c(Cl)c1)S(=O)(=O)c1ccc(Cl)cc1	none (no result: Hedgehog inh)
CCC1NC(=O)c2cc(S(N)(=O)=O)c(Cl)cc2N1 (configuration not stated)	none
Cn1c(=O)c2c(nc(NCCN3CCOCC3)n2Cc2ccc(Cl)cc2Cl)n(C)c1=O	none (no result: Hedgehog inh)
C[C@@H]1CN([C@H](C)CO)C(=O)Cc2cc(N(C)C)ccc2O[C@@H]1CN(C)Cc1ccc2c(c1)OCO2	none
C[C@H]1CN([C@@H](C)CO)C(=O)c2cc(NC(=O)Cc3ccccc3)ccc2O[C@H]1CN(C)Cc1ccc2c(c1)OCO2	NOMO-1 viab 95.2 (no result: Hedgehog inh)
O=C(COc1ccc2ccccc2c1Br)NCc1ccco1	none (no result: Hedgehog inh)
C[C@H]1CN([C@@H](C)CO)C(=O)Cc2cc(NC(=O)Nc3ccc(F)cc3)ccc2O[C@@H]1CN(C)Cc1ccc(-c2ccccc2)cc1	NOMO-1 viab 106
C[C@H](CO)N1C[C@H](C)[C@@H](CN(C)C(=O)Nc2ccc(F)cc2)Oc2ccc(NC(=O)NC3CCCCC3)cc2C1=O	none
C[C@@H]1CN([C@@H](C)CO)C(=O)c2cccc(NS(=O)(=O)c3ccc(Cl)cc3)c2O[C@@H]1CN(C)S(=O)(=O)c1cccs1	NOMO-1 viab 84.8
C[C@H]1CN([C@@H](C)CO)C(=O)Cc2cc(NC(=O)Nc3ccc(F)cc3)ccc2O[C@@H]1CN(C)CC1CC1	none
C[C@@H]1CN([C@H](C)CO)C(=O)Cc2cc(NC(=O)c3ccncc3)ccc2O[C@H]1CN(C)Cc1ccc(C(=O)Nc2ccccc2N)cc1	none (no result: Hedgehog inh)
O=C(COc1ccc([N+](=O)[O-])cc1)Nc1cccc(-c2nc3cc(Cl)ccc3o2)c1	none (no result: Hedgehog inh)
CC(C)NC(=O)N(C)C[C@H]1Oc2ccc(NC(=O)CCN3CCOCC3)cc2C(=O)N([C@H](C)CO)C[C@@H]1C	none
CC12CCC3c4ccc(OC(=O)c5ccccc5)cc4CCC3C1CCC2O (configuration not stated)	none
COc1ccc(NC(=O)N(C)C[C@@H]2Oc3ccc(NC(=O)c4ccncc4)cc3CC(=O)N([C@@H](C)CO)C[C@@H]2C)cc1	none (no result: Hedgehog inh)
CC(C)C[C@@H](/C=C/S(C)(=O)=O)NC(=O)[C@H](CC(C)C)NC(=O)[C@H](CC(C)C)NC(=O)OCc1ccccc1	NOMO-1 viab 98
C[C@@H]1CN([C@@H](C)CO)C(=O)c2cc(NC(=O)Nc3ccccc3)ccc2O[C@@H]1CN(C)C(=O)Nc1ccc(F)cc1	none
Cc1cc(OCC(=O)Nc2ccccc2C(=O)O)cc(C)c1Cl	none (no result: Hedgehog inh)
Cc1nc2ccccc2cc1C(N)=O	none (no result: Hedgehog inh)
Cc1cc(OCC(=O)Nc2ccccc2C(N)=O)ccc1Br	none (no result: Hedgehog inh)
CNC[C@H]1Oc2c(NC(=O)C3CCCCC3)cccc2C(=O)N([C@@H](C)CO)C[C@@H]1C	none
O=C(CC1Sc2ncnn2C1=O)Nc1ccc(Cl)cc1 (configuration not stated)	NOMO-1 viab 107 (no result: Hedgehog inh)
NC(=O)CSc1oc(-c2ccc(F)cc2)nc1S(=O)(=O)c1ccc(Br)cc1	none (no result: Hedgehog inh)
CCN(CC(=O)Nc1ccccc1Br)S(=O)(=O)c1ccc2ccccc2c1	none (no result: Hedgehog inh)
CC(C)NC(=O)Nc1ccc2c(c1)CC(=O)N([C@H](C)CO)C[C@H](C)[C@H](CN(C)Cc1ccc(-c3ccccc3)cc1)O2	none
Cc1ccc(S(=O)(=O)Nc2ccc3c(c2)C(=O)N([C@H](C)CO)C[C@H](C)[C@@H](CN(C)C(=O)CCC(F)(F)F)OCCCC[C@@H](C)O3)cc1	none
COc1ccc(NC(=O)c2ccc3c(=O)n(Cc4ccco4)c(=S)[nH]c3c2)cc1OC	Hedgehog inh 77.2
Cc1cc(OCC(=O)Nc2cc(C(=O)O)cc(C(=O)O)c2)cc(C)c1Cl	none (no result: Hedgehog inh)
C[C@@H]1CN([C@H](C)CO)C(=O)Cc2cc(NC(=O)Nc3ccc(F)cc3)ccc2O[C@@H]1CN(C)Cc1ccc(-c2ccccc2)cc1	none
COc1ccc(C(=O)CC2(O)C(=O)N(Cc3ccc(Cl)c(Cl)c3)c3ccccc32)cc1OC (configuration not stated)	none (no result: Hedgehog inh)
CC(=O)OC1CCC2C3CCc4cc(O)ccc4C3CCC12C (configuration not stated)	Hedgehog inh inconclusive, NOMO-1 viab 99
C[C@H]1CN([C@@H](C)CO)C(=O)c2cc(NS(=O)(=O)c3ccc(Cl)cc3)ccc2O[C@H]1CN(C)Cc1ccc(C(=O)Nc2ccccc2N)cc1	NOMO-1 viab 111 (no result: Hedgehog inh)
Cc1ccc(S(=O)(=O)N(C)C[C@@H]2Oc3c(NC(=O)C4CCOCC4)cccc3C(=O)N([C@H](C)CO)C[C@@H]2C)cc1	none
CCOc1ccc2c(c1)-c1c(ssc1=S)C(C)(C)N2C	NOMO-1 viab 86.3

High-throughput results deposited in PubChem BioAssay by Broad Institute.
